# Hit rate of the full screen: of about 16,000 compounds, about 5,700 (36%) were called active. Not shown: some 24% with an inconclusive outcome. Some of the results follow. Unmarked numbers belong to inactive results. The call rests on the fitted dose curve; in most records, active means well fitted curve in the direction sought with a large enough effect; inconclusive means small, poorly fitted or top-dose-only effect, or effect the other way; inactive means no such curve, though single readings can be large or run the other way.
# Target: Cytochrome P450 1A2 (Homo sapiens) (UniProt P05177)
# Assay: Cytochrome panel assay with activity outcomes
# Conditions: recombinant CYP, pro-luciferin dealkylation, luminescence, p450-cyp1a2; series mostly up to 57.1 µM; activity, negative = inhibition: at the top concentration
# Description: The P450 gene superfamily is involved in the metabolism and clearance of xenobiotics. This assay used various human CYP P450 isozymes to measure the dealkylation of various pro-luciferin substrates to luciferin. The luciferin is then measured by luminescence after the addition of a luciferase detection reagent. Pro-luciferin substrate concentration in the assay was equal to its KM for its CYP P450 isozyme. Inhibitors and some substrates limit the production of luciferin, and decrease measured luminescence.
# NCGC Assay Protocol Summary:
# 1, Reagent, 2 uL, Isozyme and Pro-Luciferin
# 2, Library compounds, 23 nl, 40 uM to 0.24 nM dilution series
# 3, Controls, 23 nl, Isozyme specific inhibitor
# 4, Reagent, 2 uL, NADPH regeneration solution
# 5, Incubation time, 60 min, Isozyme specific temperature
# 6, Reagent, 4ul, Detection reagent
# 7, Incubation time, 20 min, Isozyme specific temperature
# 8, Detection, 1 sec, ViewLux luminescent read
# The luciferase-based P450-GloTM Screening Systems were obtained from Promega (Madison, WI) for CYP 1A2 (V9770), CYP 2C9 (V9790), CYP2 C19 (V9880), CYP 2D6 (V9890), and CYP 3A4 Luciferin-PPXE (V9910) and were adapted for 1,536-well microplates and an automated protocol. The control compounds furafylline for 1A2 (F124), sulfaphenazole for CYP 2C9 (S0758), ketoconazole for CYP 2C19 (K1003), quinidine for 2D6 (Q3625), and ketoconazole for 3A4 (K1003) were purchased from Sigma Aldrich (St. Louis, MO). Recombinant P450 enzymes were obtained from baculovirus constructs expressed in insect cells (BD/Gentest).
# Medium-binding white solid Kalypsys plates used. Mixtures kept on ice. 1A2: 10 nM 1A2, 100 uM Luc-ME, 100 mM KPO4; 2C9: 10 nM 2C9, 100 uM Luc-H, 25 mM KPO4; 2C19: 5 nM 2C19, 10 uM Luc-H EGE, 50 mM KPO4; 2D6: 5 nM 2D6, 30 uM Luc-ME EGE, 100 mM KPO4; 3A4: 10 nM, 25 uM Luc-PPXE. All amounts are reflected in their final concentration, working concentration is 2x.
# NADPH regeneration solution: 1.3 mM NADP+, 3.3 mM glucose-6-phosphate, 3.3 mM MgCl2, 0.4 U/mL glucose-6-phosphate dehydrogenase for all isozymes, 200 mM KPO4 for 3A4. Mixture prepared at RT but kept on ice during automated run.
# RT incubation in auxilliary plate hotel for 1A2, 2D6, and 3A4; 37C for 2C9 and 2C19.
# Keywords: P450, CYP1A2, CYP2C19, CYP2C9, CYP2D6, CYP3A4, Luciferase, MLSMR, MLSCN, NIH Roadmap, qHTS, NCGC
# On the % scale 0 is the no-effect control and ±100 the full control effect.
# Chain of Cytochrome P450 1A2 (Homo sapiens) (P05177 whole entry, looked up): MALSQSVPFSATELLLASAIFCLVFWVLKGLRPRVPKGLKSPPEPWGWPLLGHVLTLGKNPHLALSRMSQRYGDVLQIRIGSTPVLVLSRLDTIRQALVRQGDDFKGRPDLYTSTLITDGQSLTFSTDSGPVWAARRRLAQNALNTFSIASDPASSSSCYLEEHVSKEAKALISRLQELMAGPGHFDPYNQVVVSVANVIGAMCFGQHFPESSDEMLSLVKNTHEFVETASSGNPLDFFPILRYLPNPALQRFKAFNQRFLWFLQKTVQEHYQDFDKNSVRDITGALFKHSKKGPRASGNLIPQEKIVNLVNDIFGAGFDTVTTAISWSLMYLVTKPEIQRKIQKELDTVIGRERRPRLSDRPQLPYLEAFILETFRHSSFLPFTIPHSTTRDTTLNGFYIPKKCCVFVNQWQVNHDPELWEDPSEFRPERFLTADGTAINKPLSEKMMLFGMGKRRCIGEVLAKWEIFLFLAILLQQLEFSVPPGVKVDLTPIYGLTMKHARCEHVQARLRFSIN
Structure (SMILES),"activity, negative = inhibition",AC50
Cc1cc(=O)[nH]c2ccccc12,,15.8 µM (active)
CC(C)n1nnnc1-c1cc(Cl)cc(Cl)c1,,8.91 µM (active)
CN1CCN(c2nc3c(c(=O)n(C)c(=O)n3C)n2C)CC1,-16.8% [at 2.29 µM],
Cc1cc2c(c(=O)o1)[C@@H](O)[C@H]1O[C@@H]1C2=O,-3.99% [at 11.4 µM],
COC(=O)[C@@]1(Cc2ccc(OC)cc2)[C@@H]2C(=CC(=O)[C@H]2CC(=O)C(=O)N(C)C)CN1C(=O)c1ccccc1,,inactive
COC(=O)Nc1nc2ccc(SC(C)C)cc2[nH]1,,0.501 µM (active)
C=CCn1c(C)c(C(C)=O)c(N2CCN(c3ccccc3)CC2)nc1=S,-17.6% (inactive),
Cc1cccc(Sc2c([N+](=O)[O-])ncn2C)n1,14.5% (inactive),
CCOc1ccc(CSC(CC(=O)O)C(=O)O)cc1 (stereo unspecified),-24.2% (inactive),
CC[N+](C)(CC)CCN1C(=O)c2ccccc2S1(=O)=O,-12.1% [at 11.4 µM],
Cc1cnc(CNc2cc(-c3ccc(C(=O)N(C)C)cc3)ncn2)cn1,-0.907% (inactive),
CC(C)C(=O)Cc1ccc2ccccc2n1,,3.16 µM (active)
COc1ccc(OC(=O)c2ccncc2)cc1,,6.31 µM (active)
CCOC(=O)c1ccc(NC(=O)CC2NCCNC2=O)cc1 (stereo unspecified),11.1% (inactive),
CCCCOc1cc(C(=O)NCCN(CC)CC)c2ccccc2n1,,5.01 µM (active)
Cc1[nH]nc(Nc2ccccc2)c1[N+](=O)[O-],,1 µM (active)
CC(=O)NC1=NN(c2ccccc2)C(=O)C1,-12.4% (inactive),
COCC(=O)N1CCC2(CCN(Cc3ccncc3)CC2)CC1,,10 µM (active)
COc1ccc(O[C@H]2C=C[C@@H](c3ccccc3)O[C@@H]2CO/N=C\[C@@H](C)[C@H](OCc2ccccc2)C(C)C)cc1,-3.11% [at 11.4 µM],
CN(C)c1ncc2ncc(=O)n(CCC#N)c2n1,,12.6 µM (active)
O=C(O)CSc1ccn(Cc2ccccc2)c1,-14.3% [at 11.4 µM],
COc1ccc2[nH]cc(CCNc3nc(-c4ccc(N(C)C)cc4)nc4ccccc34)c2c1,,1.26 µM (active)
CN1C(=O)NC(c2ccc(O)cc2)C(C(=O)c2cccs2)C1(O)C(F)(F)F (stereo unspecified),-30.6% (inactive),

Structure (SMILES),"activity, negative = inhibition",AC50
O=C(NCc1ccco1)C(c1ccccc1)N(C(=O)Cc1cccs1)c1ccccc1F (stereo unspecified),-14.5% (inactive),
CCn1c(/C=C2/C(=O)N(C)c3ccccc32)nc2ccccc2c1=O,,1 µM (active)
CN(C)CCCN1c2ccc3ccccc3c2Sc2cccc(Cl)c21,,1 µM (active)
COc1ccc(O[C@H]2C=C[C@@H](c3ccccc3)O[C@H]2COC(=O)CC/C(C)=N\O[C@@H](C)CN2CCCc3nc(C)c(C)cc32)cc1,2.58% [at 11.4 µM],
CC(=O)c1ccc(-n2c(CCC(=O)O)ccc2-c2cccs2)cc1,,14.1 µM (active)
Clc1ccccc1-c1nc(NCCN2CCOCC2)c2ccccc2n1,,12.6 µM (active)
COc1ccc2cc(C)c3nnc(SCC(=O)Nc4nc(-c5ccccc5)cs4)n3c2c1,-29.5% (inactive),
COc1cc(CNCc2ccccn2)ccc1OCc1ccc(Cl)cc1Cl,,0.316 µM (active)
O=C(O)Cn1ccnc1[N+](=O)[O-],-3.98% [at 11.4 µM],
COCCn1c(=O)cnc2cnc(Oc3ccc(OC)cc3)nc21,,5.01 µM (active)
O=C(c1ccncc1)N1CCC2(CCCN(Cc3ccccc3)C2)CC1,-3.49% (inactive),
CCOC(=O)C1=C(c2ccccc2)N=c2s/c(=C\c3cc(OC)c(OC)c(OC)c3)c(=O)n2C1c1cccs1 (stereo unspecified),0.13% (inactive),
Cc1cccc(-c2c3c(=O)n(C)c(=O)n(C)c3cn2C2CCCCC2)c1,-28.2% (inactive),
CC(O)(CS(=O)(=O)Cc1ccc(Cl)cc1)C(=O)Nc1cccc(C(F)(F)F)c1 (stereo unspecified),-29.5% (inactive),
COc1ccc(C(=O)NNC(=S)NC(=O)c2ccco2)cc1,-16.2% (inactive),
COc1ccc2c(=O)c(-c3ccccc3)c(C)oc2c1,,2.51 µM (active)
COc1ccc(NC(=O)COC(=O)c2c(-c3ccccc3)noc2C)cc1,,12.6 µM (active)
COCCNc1ncnc2ccc(-c3ccc(N(C)C)cc3)cc12,,0.251 µM (active)
CCOCCCNC(=O)CCS(=O)(=O)Cc1ccc(C)cc1,-7.44% (inactive),
CN(CCO)c1cc(Sc2nc3ccccc3s2)c2nonc2c1[N+](=O)[O-],,14.1 µM (active)
O=C(N/N=C/c1ccc(O)cc1)c1csc2ccccc12,,11.2 µM (active)
Cn1cccc1/C=N/NC(=O)c1sc2ccccc2c1Cl,,0.891 µM (active)
Cc1ccccc1OCCNC(=O)c1ccccc1Sc1ccccc1C#N,,14.1 µM (active)

# Source: PubChem BioAssay AID1851 (National Center for Advancing Translational Sciences (NCATS), 2009)
